Laboratory results reported in PubChem BioAssay (EPA / NIEHS).
Inconclusive results are not listed. Where a structure was tested more than once in an assay, its records may differ in their call. Calls of active or inactive are those of the source. How the source made its calls: active means hit-call score of the fitted dose curve at least 0.9, where 1 is the maximum; inconclusive means response in the unintended direction; inactive means score below 0.9.

What was measured:
[1] = target: D(1A) dopamine receptor (Homo sapiens) (UniProt P21728); experiment: NVS_GPCR_hDRD1: NovaScreen (NVS) G Protein-Coupled Receptor Assay for human Dopamine Receptor D1 (DRD1) (AID 2283269)
In short: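 Extracted HEK293 DRD1 is incubated 1 h with compound and a tritiated or iodinated radioligand, then filtered and counted. Screening runs 25 uM in duplicate with on-plate positive and negative controls.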

[2] = target: guinea pig Opioid, Kappa 1 Receptor (OpiateK), OPRK1 (gene 100135587) (UniProt P41144); experiment: NVS_GPCR_gOpiateK: NovaScreen (NVS) G Protein-Coupled Receptor Assay for guinea pig Opioid, Kappa 1 Receptor (OpiateK) (AID 2283252);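 further: radioligand displacement from kappa opioid receptor in guinea pig cerebellar membranes; active means reduced radioligand binding relative to DMSO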
In short: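 Guinea pig cerebellar membranes, radioligand displacement with filter-based scintillation counting, 2 h after dosing. Primary screen single concentration 25 uM in duplicate; actives retested in concentration series; loss of binding fitted versus DMSO.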

[3] = target: Muscarinic acetylcholine receptor M2 (Homo sapiens) (UniProt P08172); experiment: NVS_GPCR_hM2: NovaScreen (NVS) G Protein-Coupled Receptor Assay for human Muscarinic, M2 Receptor (AID 2283273)
In short: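 Radioligand displacement on human M2 receptor membranes from CHO cells, 1 h incubation, filtration with scintillation counting. Primary screen in duplicate at 25 uM; actives retested in concentration series; loss of signal fitted versus DMSO.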

[4] = target: human Thromboxane A2 Receptor (TXA2), TBXA2R (gene 6915) (UniProt P21731); experiment: NVS_GPCR_hTXA2: NovaScreen (NVS) G Protein-Coupled Receptor Assay for human Thromboxane A2 Receptor (TXA2) (AID 2283282);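 further: actives reduce bound radioligand signal relative to DMSO baseline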
In short: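 Human platelet membranes tested for radioligand displacement by filtration and scintillation counting 1 h post-dose. Screened in duplicate at 25 uM; activity fitted as signal loss relative to DMSO.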

[5] = target: human Opioid Receptor Mu (Opiate Mu), OPRM1 (gene 4988) (UniProt P35372); experiment: NVS_GPCR_hOpiate_mu: NovaScreen (NVS) G Protein-Coupled Receptor Assay for human Opioid Receptor Mu (Opiate Mu) (AID 2283290);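 further: hits lower bound tracer signal versus DMSO meaning displacement of the ligand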
In short: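 Here, radioligand binding to CHO-extracted receptor was measured after 2.5 h using filter-based scintillation detection. Initial single-concentration screening used 25 uM in duplicate with plate controls; confirmed actives went to concentration-response testing.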

[6] = target: rat Adrenergic Receptor, Alpha 2 (Adra2), Non-selective Binding, Adra2a (gene 25083) (UniProt P22909); experiment: NVS_GPCR_rAdra2_NonSelective: NovaScreen (NVS) G Protein-Coupled Receptor Assay for rat Adrenergic Receptor, Alpha 2 (Adra2), Non-selective Binding (AID 2283299)
In short: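 Rat cortical membranes, radioligand competitive displacement read by filter-based scintillation counting 1.25 hours after dosing. Primary screen in duplicate at 25 uM; actives followed up in concentration series.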

[7] = target: rat Neonicotinoid receptor (NNR), Chrna7 (gene 25302) (UniProt Q05941); experiment: NVS_LGIC_rNNR_BungSens: NovaScreen (NVS) Ligand-Gated Ion Channel Assay for rat Neonicotinoid receptor (NNR) (AID 2283315)
In short: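 Radioligand displacement binding on rat cortical membranes, 2.5 h incubation, filtration and scintillation counting. Loss of specific binding fitted relative to DMSO.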

[8] = target: Sodium channel protein type 1 subunit alpha (Rattus norvegicus) (UniProt P04774); experiment: NVS_IC_rNaCh_site2: NovaScreen (NVS) Ion Channel Assay for rat Sodium Channel, Site 2 (NaCh) (AID 2283322);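 further: hit means loss of radioligand binding signal relative to DMSO so AC50 marks displacement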
In short: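 Membranes: rat forebrain. Format: competitive radioligand displacement, filter separation, scintillation readout, 1 h exposure. Primary screen in duplicate at 25 uM; actives retested in concentration series.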

[9] = NVS_IC_rCaBTZCHL: NovaScreen (NVS) Ion Channel Assay for Calcium Channel, Type L, Benzothiazepine Site (CaBTZCHL) (AID 2283337)
In short: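 Competitive displacement of a site-specific radioligand from rat cortex membranes, measured as signal loss against DMSO baseline by filter radiodetection after 1.5 h. Single-point 25 uM primary screen.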

[10] = target: human Peripheral-type Benzodiazepine Receptor (PBR), TSPO (gene 706) (UniProt P30536); experiment: NVS_MP_hPBR: NovaScreen (NVS) Membrane Protein Assay for human Peripheral-type Benzodiazepine Receptor (PBR) (AID 2283331);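 further: hits reduce radioligand binding relative to DMSO baseline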
In short: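 Radioligand displacement on human colonic cell membranes, 1 h incubation; bound radioactivity by filtration and scintillation counting. Primary screen in duplicate at 25 uM single concentration, actives followed up in concentration series; loss of binding versus DMSO.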

[11] = target: human Androgen Receptor (AR), AR (gene 367) (UniProt P10275); experiment: NVS_NR_hAR: NovaScreen (NVS) Nuclear Receptor Binding Assay for human Androgen Receptor (AR) (AID 2283332)
In short: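 LnCAP cell-free extract; radioligand displacement read by scintillation counting after 20 h. Primary screen single concentration 25 uM in duplicate, actives then run as concentration series; loss-of-signal fitted relative to DMSO baseline.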

[12] = target: rat Peripheral-type Benzodiazepine Receptor (PBR), Tspo (gene 24230) (UniProt P16257); experiment: NVS_MP_rPBR: NovaScreen (NVS) Membrane Protein Assay for rat Peripheral-type Benzodiazepine Receptor (PBR) (AID 2283335)
In short: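 Radioligand displacement, rat kidney membrane prep, 1 h exposure, filter-based scintillation read; DMSO baseline, loss-of-signal scored. Primary screen at 25 uM in duplicate, actives followed up in concentration series.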

[13] = target: chimpanzee Androgen Receptor (AR), AR (gene 747460) (UniProt O97775); experiment: NVS_NR_cAR: NovaScreen (NVS) Nuclear Receptor Binding Assay for chimpanzee Androgen Receptor (AR) (AID 2283346);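 further: radioligand displacement from AR measured by scintillation counting in a cell-free assay; a loss of bound radioligand signal versus DMSO counts as binding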
In short: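 Radioligand binding to chimpanzee AR expressed in Sf9/Sf21 cells, cell-free, measured 72 h after dosing by lysate-based scintillation counting. Loss of signal vs DMSO; initial duplicate screen at 25 uM, actives retested in concentration series.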

[14] = target: human Adenosine A2a Receptor (AdoRA2a), ADORA2A (gene 135) (UniProt P29274); experiment: NVS_GPCR_hAdoRA2a: NovaScreen (NVS) G Protein-Coupled Receptor Assay for human Adenosine A2a Receptor (AdoRA2a) (AID 2283256)
In short: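 Cell-free radioligand binding on membranes from HEK293 expressing the receptor; competitive displacement read 1.5 h after dosing by filter-based scintillation counting. Primary screen in duplicate at 25 uM; actives followed in concentration series, with DMSO as baseline.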

[15] = target: human Adenosine A1 Receptor (AdoRA1), ADORA1 (gene 134) (UniProt P30542); experiment: NVS_GPCR_hAdoRA1: NovaScreen (NVS) G Protein-Coupled Receptor Assay for human Adenosine A1 Receptor (AdoRA1) (AID 2283254)
In short: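 Each chemical is first tested twice at 25 uM, actives later in dilution series, against a radioligand bound to human cortex membranes; after 1 h, filter-retained counts are compared with DMSO controls, lower signal indicating displacement.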

[16] = target: human Neurokinin, NK2 Receptor, TACR2 (gene 6865) (UniProt P21452); experiment: NVS_GPCR_hNK2: NovaScreen (NVS) G Protein-Coupled Receptor Assay for human Neurokinin, NK2 Receptor (AID 2283278);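 further: actives reduce bound radioligand signal relative to DMSO baseline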
In short: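 Test chemicals displace a radioligand from receptor prepared from CHO cells in a cell-free format, read after 4 hours by scintillation counting on filters. Screening starts at 25 uM in duplicate, and active chemicals then go to concentration series.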

[17] = target: human Endothelin Receptor Type A (ETA), EDNRA (gene 1909) (UniProt P25101); experiment: NVS_GPCR_hETA: NovaScreen (NVS) G Protein-Coupled Receptor Assay for human Endothelin Receptor Type A (ETA) (AID 2283265)
In short: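 Cell-free radioligand displacement using SH-SY5Y-derived protein, 3 h incubation, filter-based scintillation counting. Primary screen in duplicate at 25 uM; actives then run in concentration-response up to 50 uM; loss of binding fitted versus DMSO.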

[18] = target: Muscarinic acetylcholine receptor M1 (Homo sapiens) (UniProt P11229); experiment: NVS_GPCR_hM1: NovaScreen (NVS) G Protein-Coupled Receptor Assay for human Muscarinic, M1 Receptor (AID 2283270)
In short: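 Cell-free radioligand displacement using membrane protein extracted from CHO cells, read by filter-based scintillation counting 1 h after dosing. Loss of bound signal fitted versus DMSO; primary screen single concentration 25 uM in duplicate, actives followed by concentration series.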

[19] = target: human Orphanin, Opioid Related Nociceptin Receptor 1 (ORL1), OPRL1 (gene 4987) (UniProt P41146); experiment: NVS_GPCR_hORL1: NovaScreen (NVS) G Protein-Coupled Receptor Assay for human Orphanin, Opioid Related Nociceptin Receptor 1 (ORL1) (AID 2283283)
In short: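 Filter-based radioligand displacement with receptor extracted from HEK293 cells, read 1 hour after dosing by scintillation counting. Duplicate single-point screen at 25 uM; qualifying chemicals then run in concentration-response to 50 uM, analysed relative to DMSO.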

[20] = target: guinea pig Leukotriene D4 Receptor (LTD4), CYSLTR1 (gene 100135514) (UniProt Q2NNR5); experiment: NVS_GPCR_gLTD4: NovaScreen (NVS) G Protein-Coupled Receptor Assay for guinea pig Leukotriene D4 Receptor (LTD4) (AID 2283248)
In short: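 Radioligand displacement on guinea pig lung membranes, 1 h incubation, filtration and scintillation counting; DMSO as negative control. Duplicate 25 uM primary screen, then singleton concentration-response up to 50 uM.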

Sequence of human Adenosine A2a Receptor (AdoRA2a), ADORA2A (gene 135) (P29274 whole entry, looked up): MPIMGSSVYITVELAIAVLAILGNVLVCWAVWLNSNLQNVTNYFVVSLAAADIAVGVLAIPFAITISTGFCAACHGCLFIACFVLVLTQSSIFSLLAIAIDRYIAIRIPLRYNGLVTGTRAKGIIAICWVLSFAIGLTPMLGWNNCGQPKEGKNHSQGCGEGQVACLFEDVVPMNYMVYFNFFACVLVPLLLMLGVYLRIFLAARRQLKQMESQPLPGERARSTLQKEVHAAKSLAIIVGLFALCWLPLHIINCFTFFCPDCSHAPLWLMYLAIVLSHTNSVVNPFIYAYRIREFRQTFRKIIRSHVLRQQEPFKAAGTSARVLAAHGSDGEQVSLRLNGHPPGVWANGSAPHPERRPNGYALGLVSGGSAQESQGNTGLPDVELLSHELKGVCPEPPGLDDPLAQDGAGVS
Sequence of human Thromboxane A2 Receptor (TXA2), TBXA2R (gene 6915) (P21731 whole entry, looked up): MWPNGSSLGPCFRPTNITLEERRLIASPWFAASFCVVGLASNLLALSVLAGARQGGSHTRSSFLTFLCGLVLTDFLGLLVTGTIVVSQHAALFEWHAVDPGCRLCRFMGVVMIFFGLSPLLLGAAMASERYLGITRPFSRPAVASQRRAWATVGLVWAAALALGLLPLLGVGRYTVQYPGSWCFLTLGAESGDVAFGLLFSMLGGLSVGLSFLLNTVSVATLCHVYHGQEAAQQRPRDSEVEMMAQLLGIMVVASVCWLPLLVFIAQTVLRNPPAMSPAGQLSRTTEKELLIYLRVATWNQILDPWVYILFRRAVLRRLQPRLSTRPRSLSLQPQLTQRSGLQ
Sequence of D(1A) dopamine receptor (Homo sapiens) (P21728 whole entry, looked up): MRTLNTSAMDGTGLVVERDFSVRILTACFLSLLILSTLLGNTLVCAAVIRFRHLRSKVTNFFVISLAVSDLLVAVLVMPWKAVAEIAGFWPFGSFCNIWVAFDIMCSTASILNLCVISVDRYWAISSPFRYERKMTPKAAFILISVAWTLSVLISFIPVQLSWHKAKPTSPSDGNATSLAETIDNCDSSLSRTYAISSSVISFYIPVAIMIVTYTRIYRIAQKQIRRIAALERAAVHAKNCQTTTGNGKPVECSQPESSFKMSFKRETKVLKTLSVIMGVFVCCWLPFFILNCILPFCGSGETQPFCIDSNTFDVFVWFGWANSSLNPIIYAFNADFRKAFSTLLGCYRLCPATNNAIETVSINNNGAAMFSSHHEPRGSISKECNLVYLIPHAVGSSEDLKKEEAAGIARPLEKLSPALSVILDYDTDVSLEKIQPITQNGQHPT
Sequence of human Neurokinin, NK2 Receptor, TACR2 (gene 6865) (P21452 whole entry, looked up): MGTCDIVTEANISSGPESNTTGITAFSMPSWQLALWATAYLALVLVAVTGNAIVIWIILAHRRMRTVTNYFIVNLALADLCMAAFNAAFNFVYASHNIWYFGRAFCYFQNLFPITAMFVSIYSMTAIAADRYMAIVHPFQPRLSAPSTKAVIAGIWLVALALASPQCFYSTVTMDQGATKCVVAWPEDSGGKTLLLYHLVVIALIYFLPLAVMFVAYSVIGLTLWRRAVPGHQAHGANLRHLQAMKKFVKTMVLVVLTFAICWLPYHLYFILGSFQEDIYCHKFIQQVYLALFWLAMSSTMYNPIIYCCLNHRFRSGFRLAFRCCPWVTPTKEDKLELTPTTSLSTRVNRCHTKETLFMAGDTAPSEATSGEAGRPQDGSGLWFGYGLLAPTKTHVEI
Sequence of human Adenosine A1 Receptor (AdoRA1), ADORA1 (gene 134) (P30542 whole entry, looked up): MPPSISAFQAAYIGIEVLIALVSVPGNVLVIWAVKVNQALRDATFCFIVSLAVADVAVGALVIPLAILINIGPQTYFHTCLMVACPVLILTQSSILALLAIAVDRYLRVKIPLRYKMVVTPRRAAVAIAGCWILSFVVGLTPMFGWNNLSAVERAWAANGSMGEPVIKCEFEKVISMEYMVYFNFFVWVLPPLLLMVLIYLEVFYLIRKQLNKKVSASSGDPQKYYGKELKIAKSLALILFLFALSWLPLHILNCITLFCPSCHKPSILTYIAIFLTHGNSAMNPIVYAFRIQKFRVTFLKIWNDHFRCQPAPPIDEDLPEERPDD
Sequence of rat Neonicotinoid receptor (NNR), Chrna7 (gene 25302) (Q05941 whole entry, looked up): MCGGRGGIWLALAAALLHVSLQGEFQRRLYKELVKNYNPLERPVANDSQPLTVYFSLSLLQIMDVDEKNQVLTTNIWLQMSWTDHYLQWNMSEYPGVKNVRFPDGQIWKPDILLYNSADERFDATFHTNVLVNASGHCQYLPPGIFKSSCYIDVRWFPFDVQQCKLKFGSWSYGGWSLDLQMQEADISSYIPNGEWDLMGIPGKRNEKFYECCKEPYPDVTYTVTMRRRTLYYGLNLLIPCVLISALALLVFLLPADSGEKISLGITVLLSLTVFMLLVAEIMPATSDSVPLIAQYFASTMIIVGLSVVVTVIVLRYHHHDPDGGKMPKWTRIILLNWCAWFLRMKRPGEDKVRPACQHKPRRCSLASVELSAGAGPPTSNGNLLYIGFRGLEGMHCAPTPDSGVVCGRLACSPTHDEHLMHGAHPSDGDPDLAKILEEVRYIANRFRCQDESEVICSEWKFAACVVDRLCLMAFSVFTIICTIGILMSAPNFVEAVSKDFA
Sequence of chimpanzee Androgen Receptor (AR), AR (gene 747460) (O97775 whole entry, looked up): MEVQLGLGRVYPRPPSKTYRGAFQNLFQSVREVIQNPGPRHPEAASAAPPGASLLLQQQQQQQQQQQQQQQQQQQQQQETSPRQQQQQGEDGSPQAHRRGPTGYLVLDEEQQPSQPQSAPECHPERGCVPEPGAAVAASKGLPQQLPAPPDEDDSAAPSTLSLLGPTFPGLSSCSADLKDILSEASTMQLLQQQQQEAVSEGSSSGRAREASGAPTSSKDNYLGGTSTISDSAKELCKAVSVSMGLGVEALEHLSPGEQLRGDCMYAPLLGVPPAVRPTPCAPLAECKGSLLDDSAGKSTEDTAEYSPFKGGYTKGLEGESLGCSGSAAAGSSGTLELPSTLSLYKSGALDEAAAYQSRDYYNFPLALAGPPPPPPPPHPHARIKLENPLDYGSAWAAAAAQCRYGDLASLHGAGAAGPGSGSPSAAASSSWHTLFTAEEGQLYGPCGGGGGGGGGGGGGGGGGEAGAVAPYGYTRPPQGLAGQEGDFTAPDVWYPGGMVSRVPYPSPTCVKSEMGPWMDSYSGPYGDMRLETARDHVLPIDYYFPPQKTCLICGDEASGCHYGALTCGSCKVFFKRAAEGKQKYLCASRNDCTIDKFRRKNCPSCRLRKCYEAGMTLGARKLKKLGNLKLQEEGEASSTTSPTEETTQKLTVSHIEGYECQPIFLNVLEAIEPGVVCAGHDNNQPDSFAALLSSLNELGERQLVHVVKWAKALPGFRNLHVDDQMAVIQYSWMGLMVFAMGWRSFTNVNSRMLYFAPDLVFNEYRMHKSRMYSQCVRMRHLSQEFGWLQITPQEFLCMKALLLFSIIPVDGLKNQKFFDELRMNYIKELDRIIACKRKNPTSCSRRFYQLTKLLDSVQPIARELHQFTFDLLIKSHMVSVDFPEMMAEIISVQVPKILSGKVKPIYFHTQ
Sequence of human Opioid Receptor Mu (Opiate Mu), OPRM1 (gene 4988) (P35372 whole entry, looked up): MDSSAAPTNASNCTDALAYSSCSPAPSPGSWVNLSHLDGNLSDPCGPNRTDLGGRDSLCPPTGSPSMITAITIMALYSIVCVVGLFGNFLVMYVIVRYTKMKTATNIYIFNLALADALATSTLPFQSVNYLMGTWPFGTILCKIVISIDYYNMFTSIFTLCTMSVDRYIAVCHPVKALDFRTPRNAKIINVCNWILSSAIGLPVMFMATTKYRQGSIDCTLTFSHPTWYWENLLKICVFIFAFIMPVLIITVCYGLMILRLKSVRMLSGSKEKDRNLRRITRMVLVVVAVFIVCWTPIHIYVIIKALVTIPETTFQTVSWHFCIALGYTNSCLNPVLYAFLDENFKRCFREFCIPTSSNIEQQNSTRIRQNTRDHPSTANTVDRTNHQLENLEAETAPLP
Sequence of human Peripheral-type Benzodiazepine Receptor (PBR), TSPO (gene 706) (P30536 whole entry, looked up): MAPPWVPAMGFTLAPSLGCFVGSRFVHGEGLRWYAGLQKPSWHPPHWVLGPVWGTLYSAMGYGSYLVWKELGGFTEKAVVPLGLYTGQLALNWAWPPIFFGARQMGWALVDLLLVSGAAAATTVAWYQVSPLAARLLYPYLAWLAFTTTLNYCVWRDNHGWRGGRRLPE
Sequence of human Androgen Receptor (AR), AR (gene 367) (P10275 whole entry, looked up): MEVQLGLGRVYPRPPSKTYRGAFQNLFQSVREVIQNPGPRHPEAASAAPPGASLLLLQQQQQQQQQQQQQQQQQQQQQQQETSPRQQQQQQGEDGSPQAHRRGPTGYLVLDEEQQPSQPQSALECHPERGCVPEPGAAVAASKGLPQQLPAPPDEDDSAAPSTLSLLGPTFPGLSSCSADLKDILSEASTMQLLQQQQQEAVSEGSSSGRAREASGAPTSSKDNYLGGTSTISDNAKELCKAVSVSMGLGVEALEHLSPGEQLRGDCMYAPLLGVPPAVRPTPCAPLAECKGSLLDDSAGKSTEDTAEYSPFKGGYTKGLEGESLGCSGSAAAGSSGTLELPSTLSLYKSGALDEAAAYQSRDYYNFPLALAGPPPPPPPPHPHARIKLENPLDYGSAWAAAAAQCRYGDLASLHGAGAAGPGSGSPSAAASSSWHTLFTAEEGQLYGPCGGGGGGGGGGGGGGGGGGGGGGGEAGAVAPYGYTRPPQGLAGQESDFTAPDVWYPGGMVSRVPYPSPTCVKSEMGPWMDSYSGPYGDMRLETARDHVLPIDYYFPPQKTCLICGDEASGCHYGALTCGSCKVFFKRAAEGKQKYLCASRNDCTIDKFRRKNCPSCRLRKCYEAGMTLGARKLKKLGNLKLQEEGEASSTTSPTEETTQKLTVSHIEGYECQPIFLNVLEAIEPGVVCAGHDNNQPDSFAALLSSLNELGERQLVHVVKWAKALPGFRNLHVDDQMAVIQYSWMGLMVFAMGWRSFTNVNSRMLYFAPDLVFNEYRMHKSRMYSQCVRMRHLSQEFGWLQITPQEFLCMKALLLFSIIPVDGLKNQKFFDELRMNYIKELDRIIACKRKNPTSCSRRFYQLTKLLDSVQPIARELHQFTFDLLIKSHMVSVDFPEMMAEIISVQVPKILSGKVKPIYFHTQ

For `CN1CN(C)CN(C)C1`, the outcome [1] was “inactive”.

For `c1ccc(C[P+](c2ccccc2)(c2ccccc2)c2ccccc2)cc1`, the AC50 [2] was 1.98 µM (active), the outcome [1] was “inactive” and the AC50 [3] was 1.22 µM (active). The outcome [4] was “inactive”, the AC50 [5] was 1.09 µM (active) and the AC50 [6] was 17.8 µM (active). The AC50 [7] was 25 µM (active), the AC50 [8] was 5.54 µM (active) and the AC50 [9] was 4.8 µM (active).

In the case of `CCN(CC)c1ccc(C=O)c(O)c1`, the outcome [1] is reported as “inactive”, the outcome [4] is reported as “inactive” and the outcome [5] is reported as “inactive”. The outcome [10] was “inactive”, the AC50 [11] was 3.82 µM (active) and the outcome [12] was “inactive”. The AC50 [13] was 0.298 µM (active).

For `CCOCN(C(=O)CS(=O)(=O)O)c1c(C)cccc1CC`, the outcome [4] was “inactive”.

With `CCOC(C=C(C)CCC=C(C)C)OCC` the outcome [14] was “inactive” and the outcome [4] was “inactive”.

With `CCC(C)CO` (stereo not given) the outcome [15] was “inactive”.

For `O=C1c2ccccc2C(=O)c2c(Cl)cccc21`, the AC50 [15] was 13.3 µM (active), the AC50 [11] was 2.06 µM (active) and the AC50 [13] was 0.93 µM (active).

With `O=C1OC(=O)c2ccc3c4c(ccc1c24)C(=O)OC3=O` the outcome [16] was “inactive” and the outcome [8] was “inactive”.

In the case of `Oc1ccc2c(c1)CCC2`, the outcome [1] is reported as “inactive” and the outcome [4] is reported as “inactive”.

In the case of `CCCCCCCCCCCCCC[P+](CCCC)(CCCC)CCCC`, the AC50 [17] is reported as 6.26 µM (active), the AC50 [18] is reported as 1.02 µM (active) and the AC50 [19] is reported as 6.46 µM (active). The AC50 [5] was 1.07 µM (active), the AC50 [10] was 3.52 µM (active) and the AC50 [12] was 12.2 µM (active). For the same compound, the AC50 [13] was 23.1 µM (active).

For `Cc1ccc(S(=O)(=O)C(I)I)cc1`, the outcome [2] was “inactive”, the AC50 [15] was 33.2 µM (active) and the AC50 [1] was 6.43 µM (active). For the same compound, the AC50 [10] was 23.2 µM (active) and the AC50 [12] was 7.18 µM (active).

In the case of `Nc1cccnc1N`, the AC50 [15] is reported as 9.6 µM (active).

In the case of `OCCC(O)CO` (stereo not given), the AC50 [1] is reported as 37.4 µM (active).

In the case of `C[C@]12CC[C@H]3C(=CCc4cc(O)ccc43)[C@@H]1CCC2=O`, the outcome [20] is reported as “inactive”, the AC50 [11] is reported as 0.661 µM (active) and the AC50 [13] is reported as 5.87 µM (active). For the same compound, the outcome [13] was “inactive”.

For `O=C=Nc1cccc2c(N=C=O)cccc12`, the outcome [1] was “inactive”, the AC50 [4] was 672 nM (active) and the AC50 [10] was 0.353 µM (active).

In the case of `Nc1c(Br)cc([N+](=O)[O-])cc1Br`, the outcome [14] is reported as “inactive” and the outcome [7] is reported as “inactive”.

For `O=C1C=CC(=O)N1c1ccc(Cc2ccc(N3C(=O)C=CC3=O)cc2)cc1`, the AC50 [1] was 25 µM (active) and the AC50 [16] was 28.4 µM (active).

In the case of `O=C(c1ccccc1)c1ccc(O)cc1O`, the outcome [20] is reported as “inactive”, the outcome [15] is reported as “inactive” and the AC50 [14] is reported as 29.7 µM (active). The outcome [4] was “inactive”, the outcome [12] was “inactive” and the outcome [9] was “inactive”. The AC50 [13] was 9.97 µM (active) and the outcome [13] was “inactive”.

In the case of `CCCCCCCCn1sc(Cl)c(Cl)c1=O`, the outcome [17] is reported as “inactive”, the AC50 [19] is reported as 16.5 µM (active) and the AC50 [5] is reported as 8.39 µM (active).

With `CCN(CC)c1ccc(N=Nc2ccccc2)cc1` the outcome [1] was “inactive” and the outcome [16] was “inactive”.

With `Oc1ccc(C2(c3ccc(O)c(C4CCCCC4)c3)CCCCC2)cc1C1CCCCC1` the outcome [1] was “inactive”, the AC50 [3] was 8.57 µM (active) and the AC50 [16] was 16.2 µM (active). For the same compound, the AC50 [5] was 17.3 µM (active) and the outcome [8] was “inactive”.

With `O=c1cccc[nH]1` the outcome [7] was “inactive”.

For `CCN(CC)c1ccc2c(c1)Oc1cc(N(CC)CC)ccc1C21OC(=O)c2ccccc21`, the AC50 [7] was 3.48 µM (active).

In the case of `C#CC(O)CCC` (stereo not given), the outcome [11] is reported as “inactive”.

For `O=C1c2c(O)ccc(Nc3ccc(CCO)cc3)c2C(=O)c2c([N+](=O)[O-])ccc(O)c21`, the AC50 [11] was 13.8 µM (active).
